Only some compounds are listed: those with a hit (about 4.4% of all), similar ones and a draw of the others.
TIM10 inh: inhibits growth of TIM10 yeast strain; S. cerevisiae TIM10 strain growth, BacTiter-Glo luminescence, 24 h; inhibition, % at 10 µM; 1.4% of 330,000 active; AID 463195;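 active = inhibition of 40% or more at the single tested concentration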;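 also: wild-type TIM10 isogenic control strain grown at permissive 25 °C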
tim23-1 inh: growth inhibitors of tim23-1 mutant yeast | 1.3% of 330,000 active | AID 463212 | inhibition, % at 20 µM | S. cerevisiae tim23-1 growth, BacTiter-Glo luminescence, 24 h;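 active = growth inhibition of the mutant yeast at or above 50%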;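 also: temperature-sensitive mutant grown at 25 °C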
tim10-1 inh: tim10-1 yeast growth inhibition; S. cerevisiae tim10-1 ts strain growth, BacTiter-Glo, 24 h; inhibition, % at 20 µM; 2.2% of 330,000 active; AID 463190;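 active = inhibition of at least 40%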;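 also: mutant grown at 25 °C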
Mot1-301 SUMO: blocks SUMOylation pathway, rescuing yeast Mot1-301 growth. S. cerevisiae Mot1-301 growth rescue, ATP luminescence, 38.5C; percent above DMSO median, 100 means doubled. growth rescue, % at 18.8 µM. 1% of 320,000 active;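 active = every valid replicate shows activation above 250% relative to neutral control wells; inactive = the rest, any valid replicate at or below 250%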
PfHsp90 yeast 2: growth inhibition of yeast expressing Plasmodium Hsp90; S. cerevisiae expressing PfHsp90, BacTiter-Glo ATP, 48 h; yeast lacking PDR1 and PDR3 efflux regulators; inhibition, % at 9.4 µM; 0.32% of 310,000 active;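 active = every replicate shows inhibition above about 80%, whatever the replicate mean, limit read from the data; inconclusive = mean inhibition reaches the set limit but some replicate falls short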
tim10-1 confirm: confirmation of tim10-1 mutant yeast growth inhibitors; S. cerevisiae tim10-1 ts strain growth, BacTiter-Glo, 24 h; shares compounds with tim10-1 inh; 56% of 7,400 active; inhibition, % at 20 µM;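 active = inhibition of yeast growth at or above a set limit in either of two repeat tests at 20 µM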;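 also: tim10-1 mutant grown at permissive 25 °C to find synthetic lethal compounds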
tim10 confirm: confirmation of TIM10 yeast growth inhibitors | inhibition, % at 10 µM | 63% of 4,600 active | shares compounds with TIM10 inh | S. cerevisiae tim10 strain growth, BacTiter-Glo luminescence, 24 h;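 active = inhibition of yeast growth at or above a set limit in either of two replicates at 10 µM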; also: this counterscreen used the strain with wild-type TIM10
tim23-1 confirm: tim23-1 yeast growth inhibition, confirmed. inhibition, % at 20 µM. 83% of 4,400 active. shares compounds with tim23-1 inh. S. cerevisiae tim23-1 growth, BacTiter-Glo luminescence, 24 h. AID 463218;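 active = inhibition above about 39% in either of two replicate wells at 20 µM, limit read from the data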;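 also: temperature-sensitive tim23-1 mutant grown at 25 °C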
Hits are given with their value; – = inactive; ? = inconclusive; · = no result given; + = active, no number.

SMILES	TIM10 inh	tim23-1 inh	tim10-1 inh	Mot1-301 SUMO	PfHsp90 yeast 2	tim10-1 confirm	tim10 confirm	tim23-1 confirm
Cc1ccccc1OCCN1C(=O)C(=O)c2cccc(C)c21	–	60	45	–	–	–	·	–
CC1(C)CC(=O)C2=C(C1)Oc1nc3ccccc3cc1C2C(C#N)C#N (centres undefined)	54	63	61	–	·	59	63	68
COC(=O)c1cccc2c1-c1ccccc1/C2=N/O	–	65	59	–	–	38	·	56
NC(=O)c1cccc2c1-c1ccccc1/C2=N/NC(N)=S	–	–	–	–	–	·	·	·
Nc1nc2cc(S(=O)(=O)N3CCOCC3)ccc2o1	–	–	–	–	–	·	·	·
Cc1cc(C(=O)N/N=C/C=C/c2ccccc2[N+](=O)[O-])c(C)o1	56	55	45	–	–	44	41	57
CCCCNC(=S)NC(=O)c1ccc(Cl)cc1Cl	–	54	49	–	·	37	·	53
Cc1cccc(NS(=O)(=O)c2ccc(-c3cnc(C4CC4)o3)cc2)c1C	–	69	59	·	–	52	·	52
CC(C)N=C(Nc1cccnc1)c1ccccc1	–	–	–	–	–	·	·	·
CC(C)=NOc1cc(NC(=O)CCl)cc([N+](=O)[O-])c1	–	66	52	–	–	–	·	47
O=C(Nc1ccc(Oc2cccnc2)cc1)C1CCN(Cc2ccc(F)cc2)CC1	–	–	–	–	–	·	·	·
CC(C)Oc1ccc(C(=O)Nc2cc(S(=O)(=O)N3CCOCC3)ccc2N2CCOCC2)cc1	–	–	–	·	–	·	·	·
O=C(CN1C(=O)NC(Cc2c[nH]c3ccccc23)C1=O)NCCc1ccccc1 (centres undefined)	–	–	–	–	–	·	·	·
CCCC(C)c1nnc(NC(=O)COc2ccc3c(c2)OCO3)s1 (centres undefined)	–	–	–	–	–	·	·	·
CCc1cc(-c2[nH]ncc2-c2ccc(OC)cc2)c(O)cc1O	–	–	–	–	–	·	·	·
O=C(Nc1cccc(F)c1)c1ccc(S(=O)(=O)N2CCCCC2)cc1	–	–	–	–	–	·	·	·
O=C(c1ccccc1)c1cccc[n+]1[O-]	–	–	–	–	–	·	·	·
O=C(O)C1C2CCC(CC2)C1C(=O)N1CCN(Cc2ccc(F)cc2)CC1 (centres undefined)	–	–	–	–	–	·	·	·
Cc1cc(-c2[nH]nc3c2C(c2cccc(O)c2)C(C#N)=C(N)O3)c(C)s1 (centres undefined)	–	–	–	–	–	·	·	·
O=C(/C=C/c1cccc([N+](=O)[O-])c1)c1cccs1	69	52	57	–	93	52	72	49
COCCNC(=O)/C(C#N)=C/c1ccccc1Br	76	79	72	–	–	74	68	77
Fc1ccc(NC(=S)Nc2cccc3ccccc23)cc1	–	52.1	43.3	–	–	–	·	44.8
O=C(Nc1ccc2c(c1)OCO2)c1noc2c1CCCC2	–	–	–	–	–	·	·	·
C=C(C(=O)c1ccccc1)C(C)CC(=O)c1ccccc1 (centres undefined)	49	55	44	–	–	60	56	48
O=C(c1ccc([N+](=O)[O-])cc1)N1CCc2ccccc2C1	–	–	–	–	–	·	·	·
SMILES	TIM10 inh	tim23-1 inh	tim10-1 inh	Mot1-301 SUMO	PfHsp90 yeast 2	tim10-1 confirm	tim10 confirm	tim23-1 confirm
Cc1cc(C(=O)COc2ccccc2C(N)=O)c(C)n1C1CC1	–	–	–	–	–	·	·	·
COc1ccc(-n2c(CCc3ccccc3)n[nH]c2=S)cc1	–	–	–	–	–	·	·	·
N/C(=N\OC(=O)/C=C/c1ccccc1)c1ccc(Cl)cc1	–	–	–	–	–	·	·	·
COc1ccc(/C=C2\COc3ccccc3C2=O)cc1OC	50.2	69.6	56.8	–	–	57.4	–	58.0
Cc1ccsc1/C=N/Nc1nc(=O)[nH]nc1C	43	50	52	–	?	50	48	56
CC(C)(C)OC(=O)N1CCC(C(=O)Nc2cccc(C(=O)N3CCCC3)c2)CC1	·	·	·	·	–	·	·	·
CN1CCN(S(=O)(=O)c2ccc(Br)c3ccccc23)CC1	–	–	–	–	–	·	·	·
O=c1[nH][nH]c(-c2ccccc2O)c1C(C[N+](=O)[O-])c1cccc(Cl)c1 (centres undefined)	48	56	44	–	–	44	–	55
CCOc1cc(/C=C2/C(=O)ON=C2C)ccc1OCc1ccccc1F	–	58.2	52.5	–	–	–	·	52.2
CCc1ccc(-c2nc(CS(=O)CC(=O)NC3CCCCCC3)c(C)o2)cc1 (centres undefined)	–	–	–	–	–	·	·	·
C=CC(=O)N=c1sc2ccccc2n1-c1ccccc1	–	53	51	–	–	–	·	–
CCc1cccc(NC(=O)c2sc3nc4n(c(=O)c3c2C)CCC4)c1	–	–	–	–	–	·	·	·
O=C(c1ccc(Cl)cc1)C1C2C(=O)N(c3ccccc3)C(=O)C2C2CCCN21 (centres undefined)	·	·	·	·	–	·	·	·
O=C(CC1CC2CCC1C2)OCC(=O)c1c[nH]c2ccccc12 (centres undefined)	–	51.9	41.6	–	–	–	·	67.6
O=C(CN1c2ccccc2Sc2ccccc21)NNC(=O)Nc1cccc(Cl)c1	–	–	–	–	–	·	·	·
S=C(Nc1ccccc1)N1CCn2cccc2C1c1cccnc1 (centres undefined)	–	–	–	–	–	·	·	·
CC1CCCN(S(=O)(=O)c2ccc(C(=O)Nc3nnc(C4CC4)o3)cc2)C1 (centres undefined)	–	53	46	–	·	–	·	–
O=c1cc(-c2ccccc2)cc(-c2ccccc2)n1O	–	80	47	–	+	–	·	68
Cn1c(/C(C#N)=C/C2CC=CCC2)nc2ccccc21 (centres undefined)	–	68.7	42.7	–	–	39.4	·	51.0
Cc1ccc2nc(SCc3ccc([N+](=O)[O-])cc3)[nH]c2c1	55	79	42	–	–	42	–	79
CCOc1cc(-c2noc(N)c2C(=O)OC)cc(OCC)c1OCC	–	–	–	–	–	·	·	·
COc1ccc(-c2ccc(NC(=O)c3ccco3)cc2)nn1	46	57	47	–	–	–	–	51
CCCCOc1cccc(/C=C(\C#N)C(=O)NC2CC2)c1	–	89.2	87.7	–	–	83.0	·	84.8
CCc1nn(CC(=O)NCCc2ccc(S(N)(=O)=O)cc2)c(=O)c2cc3sccc3n12	–	–	–	–	–	·	·	·
Nc1ccc(C#Cc2ccc3c(=O)c4ccccc4oc3c2)cc1	–	–	–	–	–	·	·	·
